This is an account of results in PubChem BioAssay (NCI).

Common to all, as to test: NCI-60 one-dose screen, 48 h (100 = growth as untreated, 0 = no growth, -100 = all killed)
Holding throughout (details): 10 µM

For experiment [1], the system named is NCI-H23 lung.
In experiment [2] the test system is NCI-H226 lung.
Experiment [3] concerns NCI-H322M lung.
In experiment [4] the test system is HOP-62 NSCLC.
Experiment [5] relates to NCI-H460 lung.
The subject of experiment [6] is NCI-H522 lung.
For experiment [7], the system named is A549/ATCC NSCLC.
The subject of experiment [8] is 786-0 renal.
Experiment [9] relates to COLO 205 colon.
Experiment [10] has as its system DU-145 prostate.
Experiment [11] relates to K-562 leukemia.
Experiment [12] deals with MALME-3M melanoma.
Experiment [13] relates to MDA-MB-231 breast.
Experiment [14] concerns RXF 393 renal.
Experiment [15] has as its system SF-268 CNS.
The subject of experiment [16] is SF-295 CNS.
Experiment [17] concerns SF-539 CNS.
Experiment [18] deals with UACC-257 melanoma.
Experiment [19] concerns M14 melanoma.
Experiment [20] relates to HCT-15 colon.

Compounds without any hit were thinned out: in the full panel of roughly 83,000, 20% have a hit.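 Results are percent growth after 48 hours of single-concentration exposure. 100 means growth as in untreated cells, lower positive values show inhibition; negative values down to -100 show cell death.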 Values without a mark were called inactive. The source made the active and inactive calls. Rule for the calls: active = growth percent below 10; inactive = the rest.

Turning to `COc1ccc2c(c1)O/C(=C\c1ncc([N+](=O)[O-])n1C)C2=O`, the growth was -7.25% (active) in experiment [1]; -42.3% (active) in experiment [2]; 2.34% (active) in experiment [3]; -20% (active) in experiment [4]; -30.6% (active) in experiment [5]; -48.8% (active) in [6]. The growth in [7] is -23.9% (active); in [8], -13.4% (active); in experiment [9], -49.2% (active); in experiment [10], -19.2% (active); in experiment [11], 1.57% (active); in experiment [12], -65.6% (active). Also, the growth in [13] is -10.3% (active); in experiment [14] it was -72% (active); in experiment [15], -17.6% (active); in experiment [16] it was -34.6% (active); in experiment [17], -60.9% (active); in experiment [18] it was -57% (active). Besides, the growth in experiment [19] was -54.6% (active); in experiment [20], 2.5% (active).

For `CSc1nc(=O)n(Cc2ccc(F)cc2)c(=O)n1Cc1ccc(C)cc1`, the growth in [1] is 101%; in experiment [2], 101%; in experiment [3], 112%; in experiment [4], 101%; in experiment [5], 105%; in [6] it was 110%. Moreover, the growth is 88.5% in [7]; 100% in experiment [8]; 94.6% in [9]; 107% in experiment [10]; 91.1% in experiment [11]; 97.6% in [12]. Besides, the growth in experiment [13] was 103%; in experiment [14], 113%; in [15], 96.6%; in [16] it was 79.8%; in experiment [17], 108%; in experiment [18], 106%. The figures for the growth in experiment [19] and in experiment [20] were 99.7% and 102%, respectively.

In the case of `CCCC(F)C(=O)O` (stereo not given), the growth is 105% in experiment [1]; 114% in experiment [2]; 90.9% in experiment [3]; 113% in experiment [4]; 106% in experiment [5]; 89.5% in [6]. For the same compound, the growth is 92% in experiment [7]; 97.2% in experiment [8]; 108% in [9]; 117% in experiment [10]; 97.6% in experiment [11]; 103% in [12]. Also, the growth is 111% in [13]; 117% in [14]; 107% in experiment [15]; 83.5% in experiment [16]; 102% in experiment [17]; 92.2% in [18]. Further, the values for the growth in experiment [19] and in experiment [20] were 97.5% and 100%, respectively.

Turning to `CCOC(=O)C1CCc2c(ccc3ccccc23)N1CCC#N` (stereo not given), the growth in experiment [1] was 89.7%; in experiment [2], 98.7%; in experiment [3], 85.7%; in experiment [4], 101%; in [5] it was 109%; in [6], 93.3%. Further, the growth is 104% in experiment [7]; 100% in experiment [8]; 119% in experiment [9]; 111% in [10]; 55.5% in experiment [11]; 80.2% in experiment [12]. Moreover, the growth in [13] is 91.5%; in experiment [14] it was 89%; in experiment [15] it was 113%; in experiment [16] it was 88%; in [17], 110%; in [18] it was 104%. Besides, the figures for the growth in experiment [19] and in experiment [20] were 93.3% and 91.9%, respectively.

For `COc1ccc(Cl)cc1-n1nnc(-c2nc3ccccc3[nH]2)c1N`, the growth is 92.8% in [1]; 60% in experiment [2]; 75% in experiment [3]; 37.3% in experiment [4]; 27.7% in experiment [5]; 68.6% in experiment [6]. For the same compound, the growth in experiment [7] is 61.8%; in experiment [8] it was 58.1%; in experiment [9], 98.1%; in experiment [10] it was 93.4%; in experiment [11] it was 94.5%; in [12], 63.8%. Also, the growth in experiment [13] is 86.1%; in [14], 74.2%; in experiment [15], 62.6%; in [16], 58.7%; in [17] it was 91.6%; in experiment [18], 95.4%. Besides, the growth was 89.3% in experiment [19] and 94.1% in [20].

Consider `O=C(c1cccs1)c1ccccc1Cc1ccccc1`, for which the growth is 102% in [1]; 92.3% in experiment [2]; 83.6% in experiment [3]; 96.6% in experiment [4]; 107% in experiment [5]; 100% in [6]. For the same compound, the growth in experiment [7] is 89.1%; in experiment [8], 108%; in experiment [9], 116%; in experiment [10] it was 128%; in [11], 98.2%; in experiment [12], 110%. Further, the growth was 88.6% in [13]; 99.5% in [14]; 115% in [15]; 98.3% in experiment [16]; 112% in [17]; 92.8% in experiment [18]. The growth was 118% in [19] and 103% in experiment [20].

As to `COc1ccc(/C=C2/CN(CCC#N)C/C(=C\c3ccc(OC)cc3)C2=O)cc1`, the growth in experiment [1] was 31.1%; in experiment [2] it was -6.76% (active); in [3], 76%; in experiment [4] it was -38% (active); in [5], 2.6% (active); in [6] it was -28% (active). Also, the growth in experiment [7] was -4.55% (active); in experiment [8], -14.3% (active); in [9], -52.3% (active); in experiment [10], 5.29% (active); in experiment [11], 1.95% (active); in [12], -44.7% (active). Moreover, the growth in experiment [13] is -25.4% (active); in [14] it was -63% (active); in experiment [15], 0.448% (active); in [16] it was -32.7% (active); in experiment [17], 9.73% (active); in experiment [18] it was 17.4%. Further, the growth is 0.654% (active) in [19] and 0.438% (active) in experiment [20].

Take `Cc1ccc(Nc2nnc(-c3cc(-c4ccncc4)n(-c4ccccc4)n3)s2)cc1`: the growth was 90.5% in [1]; 86.2% in [2]; 98.7% in experiment [3]; 114% in experiment [4]; 56.8% in experiment [5]; 84.5% in [6]. Moreover, the growth is 60.5% in experiment [7]; 41.9% in experiment [8]; 73.8% in [9]; 107% in experiment [10]; 27% in experiment [11]; 74.8% in experiment [12]. Also, the growth in experiment [13] was 18.9%; in experiment [14], 57.5%; in [15], 113%; in experiment [16] it was 21.9%; in [17], 91.6%; in [18], 110%. The growth is 61.9% in [19] and 9.74% (active) in experiment [20].
